Consider 13 compounds from PubChem BioAssay (NCI).

Structures are written as SMILES. This is part of a sample that, as a whole, favours compounds with a hit. Of some 83,000 tested, about 20% had one in any assay.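 Single-dose data. Exposure time 48 hours. Values below 10 considered active.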 A number with no mark means an inactive call. The source made the active and inactive calls.

Test systems include HCT-15 colon; HT29 colon; SNB-75 CNS; SNB-19 CNS; U251 CNS; PC-3 prostate; SK-MEL-5 melanoma; UACC-62 melanoma; LOX IMVI melanoma; SK-MEL-28 melanoma.
Assay in all cases: NCI-60 one-dose screen, 48 h (100 = growth as untreated, 0 = no growth, -100 = all killed)
What all share (conditions): 10 µM unless noted

With `CN1C(=O)/C(=C/c2ccc(C(=O)Nc3ncc(Cc4cc(Cl)ccc4Cl)s3)cc2)SC1=S`, the growth in the assay with HCT-15 colon is 49%; in the assay with HT29 colon, 64%; with SNB-75 CNS, 63.1%; in the assay on SNB-19 CNS, 87.8%; in the assay with U251 CNS, 82.7%; in the assay on PC-3 prostate it was 65.8%. Further, the growth in the assay on SK-MEL-5 melanoma is 67%; in the assay on UACC-62 melanoma, 34.2%; in the assay with LOX IMVI melanoma, 41.7%; in the assay on SK-MEL-28 melanoma, 77%.

For the compound `COc1ccc(C/C(C)=C(\c2ccc(Cl)cc2)c2ccc(OCCN3CCCC3)cc2)cc1`, the growth with HCT-15 colon is 40.2%; in the assay on HT29 colon, 19.6%; in the assay on SNB-75 CNS, 88.5%; with SNB-19 CNS it was 92.1%; in the assay on U251 CNS, 61.1%; with PC-3 prostate it was 77.8%. In addition, the growth is 89.7% in the assay with SK-MEL-5 melanoma, 90.8% in the assay with UACC-62 melanoma, 82.9% with LOX IMVI melanoma and 91.4% with SK-MEL-28 melanoma.

Take `Cc1cc(=O)n(C(=S)Nc2ccc(Cl)cc2)c2cc(O)ccc12`: the growth is 105% with HCT-15 colon; 104% in the assay with HT29 colon; 86.1% in the assay on SNB-75 CNS; 102% with SNB-19 CNS; 101% in the assay with U251 CNS; 95.6% in the assay on PC-3 prostate. The growth with SK-MEL-5 melanoma is 95.3%; in the assay on UACC-62 melanoma, 100%; with LOX IMVI melanoma, 99.3%; in the assay with SK-MEL-28 melanoma, 114%.

For the compound `Nc1ncnc2c1N=C(c1ccc(F)cc1)CC(c1cccc(Nc3ccnc4cc(Cl)ccc34)c1)N2` (stereo not given), the growth with HCT-15 colon was 48.4%; with HT29 colon, 62.8%; in the assay with SNB-75 CNS, 72.7%; in the assay on SNB-19 CNS, 82%; with U251 CNS, 66.2%; in the assay with PC-3 prostate, 66.3%. For the same compound, the growth with SK-MEL-5 melanoma is 72%; in the assay with UACC-62 melanoma, 89.5%; with LOX IMVI melanoma, 68.2%; in the assay on SK-MEL-28 melanoma, 95.3%.

Turning to `CN(C)Cc1ccc(NC(=O)c2cncc(C#Cc3cnc(N)c4ncccc34)c2)cc1C(F)(F)F`, the growth was -50.6% (active) with HCT-15 colon; -50.1% (active) in the assay with HT29 colon; 82.2% in the assay on SNB-75 CNS; -8.43% (active) in the assay with SNB-19 CNS; -57.5% (active) in the assay with U251 CNS; 92.2% in the assay with PC-3 prostate. The growth was 24.8% in the assay with SK-MEL-5 melanoma, 45.1% in the assay on UACC-62 melanoma, -79.9% (active) in the assay with LOX IMVI melanoma and -83.1% (active) with SK-MEL-28 melanoma.

In the case of `Clc1ccc(Nc2nnc(CNc3ccccc3)c3ccccc23)cc1`, the growth is 13.4% in the assay with HCT-15 colon; 0.551% (active) with HT29 colon; 19.6% with SNB-75 CNS; 25.9% in the assay with SNB-19 CNS; 9.66% (active) in the assay on U251 CNS; 7.15% (active) in the assay on PC-3 prostate. For the same compound, the growth was -69.1% (active) with SK-MEL-5 melanoma, 8.47% (active) with UACC-62 melanoma, 12.1% with LOX IMVI melanoma and 14.9% in the assay on SK-MEL-28 melanoma.

On to `COC1/C=C/OC2(C)Oc3c(C)c(O)c4c(O)c(c(/C=N/N(c5ccccc5)c5ccccc5)c(O)c4c3C2=O)NC(=O)C(C)=C/C=C/C(C)C(O)C(C)C(O)C(C)C(OC(C)=O)C1C` (stereo not given), for which the growth in the assay with HCT-15 colon was 41.4%; in the assay on HT29 colon, 45.5%; with SNB-75 CNS it was 66.9%; with SNB-19 CNS, 71.2%; with U251 CNS, 41.8%; in the assay on PC-3 prostate, 38.7%. In addition, the growth in the assay with SK-MEL-5 melanoma was -98.8% (active); with UACC-62 melanoma it was 48.3%; with LOX IMVI melanoma, 47.4%; in the assay with SK-MEL-28 melanoma it was 39.1%.

With `COc1ccc(-c2cc(C(=O)N3N=C(c4ccc(N)cc4)CC3c3ccc(Cl)cc3)c3ccccc3n2)cc1` (stereo not given), the growth in the assay on HCT-15 colon was 21.4%; in the assay on HT29 colon, -11.7% (active); in the assay with SNB-75 CNS it was 5.79% (active); with SNB-19 CNS, 48.3%; in the assay on U251 CNS it was 15.2%; in the assay on PC-3 prostate, 26.1%. For the same compound, the growth is 25.9% with SK-MEL-5 melanoma, 38.3% in the assay with UACC-62 melanoma, 33% in the assay on LOX IMVI melanoma and 63.4% with SK-MEL-28 melanoma.

Consider `O=c1oc2c(cc1-c1ccccc1)c[n+]([O-])c1ccccc21`, for which the growth in the assay with HCT-15 colon was 103%; with HT29 colon, 103%; in the assay with SNB-75 CNS, 93%; in the assay with SNB-19 CNS it was 97.9%; in the assay with U251 CNS it was 97.9%; in the assay with PC-3 prostate it was 97%. For the same compound, the growth with SK-MEL-5 melanoma is 98.1%; in the assay with UACC-62 melanoma, 97.4%; in the assay with LOX IMVI melanoma, 101%; with SK-MEL-28 melanoma it was 109%.

Consider `COc1cc(C[C@H]2COc3cc(O)cc(O)c3C2=O)ccc1O`, for which the growth in the assay on HCT-15 colon is 19.9%; in the assay with HT29 colon it was 83.8%; in the assay on SNB-75 CNS, 14.1%; in the assay with SNB-19 CNS it was 31.5%; in the assay with U251 CNS, 22.3%; in the assay on PC-3 prostate it was 29.7%. Further, the growth with SK-MEL-5 melanoma was 22.4%; in the assay on UACC-62 melanoma, 30.9%; in the assay with LOX IMVI melanoma it was 38.6%; in the assay with SK-MEL-28 melanoma it was 58.4%.

As for `O=C(NCCNC(c1ccccc1)C(NCCNC(=O)c1ccccc1)c1ccccc1)c1ccccc1` (stereo not given), the growth in the assay with HCT-15 colon is 18.8%; in the assay on HT29 colon, 36.7%; in the assay with SNB-75 CNS, 117%; with SNB-19 CNS it was 88%; in the assay with U251 CNS, 74.7%; with PC-3 prostate, 70.4%. For the same compound, the growth in the assay with SK-MEL-5 melanoma is 95.7%; in the assay with UACC-62 melanoma it was 85.2%; in the assay with LOX IMVI melanoma, 75.6%; with SK-MEL-28 melanoma, 103%.

Regarding `Cn1c2ccccc2c2c3c(c4c5cc(Br)ccc5n(C)c4c21)C(=O)N(O)C3=O`, the growth with HCT-15 colon was 21%; in the assay with HT29 colon it was 52.6%; in the assay on SNB-75 CNS, 38.9%; in the assay on SNB-19 CNS, 16%; with U251 CNS, 3.06% (active); in the assay with PC-3 prostate, 47%. Besides, the growth in the assay on SK-MEL-5 melanoma is -35.4% (active); in the assay on UACC-62 melanoma it was -4.53% (active); with LOX IMVI melanoma, -77.9% (active); in the assay with SK-MEL-28 melanoma, 54.3%.

In the case of `O=C(Nc1ccc(Oc2cccc(Cl)c2)c(Cl)c1)c1cccnn1`, the growth in the assay with HCT-15 colon is 56.7%; in the assay with HT29 colon it was 89.9%; in the assay on SNB-75 CNS, 77.7%; with SNB-19 CNS it was 89.5%; in the assay on U251 CNS it was 76.7%; in the assay with PC-3 prostate, 57.2%. Besides, the growth in the assay on SK-MEL-5 melanoma was 83.8%; with UACC-62 melanoma it was 74.7%; with LOX IMVI melanoma, 88.5%; in the assay with SK-MEL-28 melanoma, 99.4%.
